41 compounds from ChEMBL document CHEMBL5606458, “ASAP - ZIKV NS2B-NS3 protease fluorescence single point” (2024) can be followed below.

In the assay the target is Nonstructural protein 3 (Zika virus) (UniProt A0A024AXB9).
Setting [1] is: PRVABC59, Concentration 15.0 uM, Number of replicates 1.0.
Where [2] appears, read: PRVABC59, Concentration 50.0 uM, Number of replicates 1.0.

Among all 2,700 compounds or so, about 160 (5.9%) showed an effect of 50% or more. The sample as a whole holds a higher share of strong results than the screen did.

Sequence of Nonstructural protein 3 (Zika virus) (A0A024AXB9 as listed by the source): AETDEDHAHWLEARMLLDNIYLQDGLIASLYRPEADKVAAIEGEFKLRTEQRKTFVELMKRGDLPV

Consider `C[C@H](NC(=O)c1cc(Cl)ccc1NS(=O)(=O)c1ccc(Oc2ccccc2Cl)cc1)c1ccc(N2CCOCC2)cc1`, for which the inhibition under setting [1] was 18.7%.
Same read-out and setting: next, `Cc1cc(I)ccc1NC(=O)c1cc(Cl)ccc1NS(=O)(=O)c1ccc(Oc2ccccc2Cl)cc1`: 20.7%.
The same measure, in the same setting: in the case of `O=C(Nc1ccc(Cl)c(Cl)c1)c1cc(Cl)ccc1NS(=O)(=O)c1ccc(Oc2ccccc2Cl)cc1` it was 37.7%; in that of `O=C(Nc1ccc(N2CCOCC2=O)cc1)c1cc(Cl)ccc1NS(=O)(=O)c1ccc(Oc2ccccc2Cl)cc1`, 48.5%; in that of `O=C(Nc1cccc(N2CCOCC2)c1)c1cc(Cl)ccc1NS(=O)(=O)c1ccc(Oc2ccccc2Cl)cc1`, 66.3%.
Still for that read-out and setting: in the case of `O=C(c1cc(Cl)ccc1NS(=O)(=O)c1ccc(Oc2ccccc2Cl)cc1)N1CCC(N2CCCC2=O)CC1` it was -2.59%.
Take `Cn1ccc(CN2CC[C@H](c3c[nH]c4ccccc34)C2)cc1=O`: the inhibition runs as follows: (PRVABC59, Concentration 49.5 uM, Number of replicates 2.0, Standard deviation 0.9869168424646743 %) 2.74%; (PRVABC59, Concentration 99.01 uM, Number of replicates 2.0, Standard deviation 1.3893738957347146 %) 5.37%; (PRVABC59, Concentration 198.0 uM, Number of replicates 2.0, Standard deviation 1.456023236095902 %) 9.72%.
Regarding `O=C(c1cc(Cl)ccc1NS(=O)(=O)c1ccc(Oc2ccccc2Cl)cc1)N1CCN(Cc2cc(F)ccc2F)CC1`, the inhibition under setting [1] came out at 17.7%.
The same measure, in the same setting: in the case of `COc1cc(CNC(=O)c2cc(Cl)ccc2NS(=O)(=O)c2ccc(Oc3ccccc3Cl)cc2)cc(OC)c1OC` it was 19.3%.
For the compound `O=Cc1ccc(N2CCC(C(=O)Nc3cccc(Br)c3)CC2)cc1`, the inhibition under setting [2] stood at 23.9%.
In the case of `O=C(Nc1cc(Cl)c(O)c(Cl)c1)c1cc(Cl)ccc1NS(=O)(=O)c1ccc(Oc2ccccc2Cl)cc1`, the inhibition under setting [1] turned out to be 84.9%.
The same measure, in the same setting: in the case of `O=C(Nc1ccccc1I)c1cc(Cl)ccc1NS(=O)(=O)c1ccc(Oc2ccccc2Cl)cc1` it was 26.7%.
As to `O=C(NCc1noc(-c2cccs2)n1)c1cc(Cl)ccc1NS(=O)(=O)c1ccc(Oc2ccccc2Cl)cc1`, under setting [1], the inhibition was 51.9%.
Same read-out and setting: in the case of `O=C(Nc1cc(F)c(Br)c(F)c1)c1cc(Cl)ccc1NS(=O)(=O)c1ccc(Oc2ccccc2Cl)cc1` it was 23.4%.
Same read-out and setting: in the case of `O=C(NCc1noc(-c2ccco2)n1)c1cc(Cl)ccc1NS(=O)(=O)c1ccc(Oc2ccccc2Cl)cc1` it was 48.1%; in that of `O=C(Nc1ccccc1Oc1ccccc1)c1cc(Cl)ccc1NS(=O)(=O)c1ccc(Oc2ccccc2Cl)cc1`, 54.2%.
As to `O=C(NCc1ccc(-c2cccs2)cc1)c1cc(Cl)ccc1NS(=O)(=O)c1ccc(Oc2ccccc2Cl)cc1`, under setting [1], the inhibition worked out at 28.5%.
For the compound `O=C(Nc1ccccc1-c1ccccc1)c1cc(Cl)ccc1NS(=O)(=O)c1ccc(Oc2ccccc2Cl)cc1`, the inhibition under setting [1] was determined as 36.2%.
Take `O=C(Nc1cccnc1Br)c1cc(Cl)ccc1NS(=O)(=O)c1ccc(Oc2ccccc2Cl)cc1`: the inhibition under setting [1] is 23%.
For the compound `O=C(Nc1ccc(-c2ccccn2)cc1)c1cc(Cl)ccc1NS(=O)(=O)c1ccc(Oc2ccccc2Cl)cc1`, the inhibition under setting [1] is 58.7%.
Take `O=C(Nc1cc(Cl)c(F)c(Cl)c1)c1cc(Cl)ccc1NS(=O)(=O)c1ccc(Oc2ccccc2Cl)cc1`: the inhibition under setting [1] came to 24.3%.
Still for that read-out and setting: in the case of `O=C(Nc1ccc(-c2ccccc2)cc1)c1cc(Cl)ccc1NS(=O)(=O)c1ccc(Oc2ccccc2Cl)cc1` it was 26.5%.
Still for that read-out and setting: next, `O=C(NCCNC(=O)c1cc(Cl)ccc1NS(=O)(=O)c1ccc(Oc2ccccc2Cl)cc1)c1ccccc1Cl`: 25%.
`NC(=O)[C@H](Cc1ccc(O)cc1)NC(=O)C1CCN(c2ccc(C=O)cc2)CC1`: the inhibition under setting [2] came to 27%.
In the case of `O=C(c1cc(Cl)ccc1NS(=O)(=O)c1ccc(Oc2ccccc2Cl)cc1)N1CCC(n2c(=O)[nH]c3ccccc32)CC1`, under setting [1], the inhibition worked out at 15.6%.
As for `CC(C)(CO)NC(=O)c1cc(Cl)cc(NC(=O)Cc2cccc(N3CCOCC3)c2)c1`, the inhibition runs as follows: (PRVABC59, Concentration 49.5 uM, Number of replicates 2.0, Standard deviation 3.0522593855592395 %) -2.52%; (PRVABC59, Concentration 99.01 uM, Number of replicates 2.0, Standard deviation 3.368926317951112 %) -0.793%; (PRVABC59, Concentration 198.0 uM, Number of replicates 2.0, Standard deviation 2.506775358140388 %) 0.389%.
On to `O=C(c1cc(Cl)ccc1NS(=O)(=O)c1ccc(Oc2ccccc2Cl)cc1)N1CCC[C@H](C(F)(F)F)C1`, for which the inhibition under setting [1] was found to be 20.5%.
On the same count and under the same terms, next, `CN(Cc1cccc2ccccc12)C(=O)c1cc(Cl)ccc1NS(=O)(=O)c1ccc(Oc2ccccc2Cl)cc1`: 19.1%.
As to `O=C(NCCc1c[nH]cn1)[C@@]1(c2ccc(F)cc2)CCCNC1`, the inhibition (PRVABC59, Concentration 50.0 uM, Number of replicates 2.0, Standard deviation 1.8533531884648646 %) turned out to be 1.12%; the inhibition (PRVABC59, Concentration 100.0 uM, Number of replicates 2.0, Standard deviation 1.243259032729753 %) was found to be 2.94%; the inhibition (PRVABC59, Concentration 200.0 uM, Number of replicates 2.0, Standard deviation 0.45116199355607794 %) is 1.26%.
Regarding `O=C(CNC(=O)c1cc(Cl)ccc1NS(=O)(=O)c1ccc(Oc2ccccc2Cl)cc1)c1ccccc1F`, the inhibition under setting [1] was 40.7%.
Still for that read-out and setting: in the case of `Cc1cc(Br)cc(NC(=O)c2cc(Cl)ccc2NS(=O)(=O)c2ccc(Oc3ccccc3Cl)cc2)c1` it was 53.6%; in that of `O=C(CNC(=O)c1cc(Cl)ccc1NS(=O)(=O)c1ccc(Oc2ccccc2Cl)cc1)c1ccc([N+](=O)[O-])cc1`, 33%; in that of `O=C(Nc1cccc(I)c1)c1cc(Cl)ccc1NS(=O)(=O)c1ccc(Oc2ccccc2Cl)cc1`, 48.1%.
The same measure, in the same setting: next, `Cc1cc(NC(=O)c2cc(Cl)ccc2NS(=O)(=O)c2ccc(Oc3ccccc3Cl)cc2)cc(C)c1Br`: 27.6%.
`O=C(Nc1ccc2c(c1)OCCO2)c1cc(Cl)ccc1NS(=O)(=O)c1ccc(Oc2ccccc2Cl)cc1`: the inhibition under setting [1] was found to be 63.8%.
The same measure, in the same setting: in the case of `O=C(Nc1ccc(I)c(F)c1)c1cc(Cl)ccc1NS(=O)(=O)c1ccc(Oc2ccccc2Cl)cc1` it was 37.6%; in that of `O=C(CNC(=O)c1cc(Cl)ccc1NS(=O)(=O)c1ccc(Oc2ccccc2Cl)cc1)c1ccc(O)cc1`, 52.2%.
On the same count and under the same terms, next, `O=C(Nc1ccc(I)cc1)c1cc(Cl)ccc1NS(=O)(=O)c1ccc(Oc2ccccc2Cl)cc1`: 58.1%.
Take `O=C(Nc1cccc(Br)c1)c1cc(Cl)ccc1NS(=O)(=O)c1ccc(Oc2ccccc2Cl)cc1`: the inhibition under setting [1] was 43.8%.
Still for that read-out and setting: next, `O=C(NCc1ccc2c(c1)OCCO2)c1cc(Cl)ccc1NS(=O)(=O)c1ccc(Oc2ccccc2Cl)cc1`: 24.8%.
In the case of `O=C(Nc1ccc2c(c1)OC(F)(F)O2)c1cc(Cl)ccc1NS(=O)(=O)c1ccc(Oc2ccccc2Cl)cc1`, the inhibition under setting [1] worked out at 50%.
